Sampled rows, rich in hits. Any-hit rate of the full collection: about 10%.
GPT2 inh = Primary qHTS assay for inhibitors of Glutamate pyruvate transaminase 2 (GPT2). Alanine aminotransferase 2 (Homo sapiens), Q8TD30. Recombinant GPT2, coupled pyruvate oxidase/HRP Amplex Red fluorescence. Potency, µM (doses to about 57.7 µM), for inactives: at the highest dose activity change, negative = inhibition, actives largely listed as inhibitors. 100,000 compounds, 0.25% hits; further: on the % scale 0 is the no-effect control and ±100 the full control effect; nearly all actives have a fitted effect of over 60% in size
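Recombinant GPT2 (10ng/uL) with 250uM a-KG and 2mM L-alanine, 30 min at room temperature, in HEPES pH 7.5 buffer. Pyruvate detected by pyruvate oxidase/HRP/Amplex Red fluorescence after 30 min in the dark; AOA (50uM) as positive control.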
Luciferase inh = Firefly luciferase inhibition profiling of diverse chemical library using quantitative high-throughput screening; Luciferin 4-monooxygenase (Photinus pyralis), P08659; purified P. pyralis luciferase, luminescence, biochemical; Potency, µM (top dose mostly 115 µM), usual class: inhibitors; 76,000 compounds, 2.5% hits; further: on the % scale 0 is the no-effect control and ±100 the full control effect; nearly all actives have a fitted effect of over 65% in size
Target sequence (P08659 whole entry, looked up): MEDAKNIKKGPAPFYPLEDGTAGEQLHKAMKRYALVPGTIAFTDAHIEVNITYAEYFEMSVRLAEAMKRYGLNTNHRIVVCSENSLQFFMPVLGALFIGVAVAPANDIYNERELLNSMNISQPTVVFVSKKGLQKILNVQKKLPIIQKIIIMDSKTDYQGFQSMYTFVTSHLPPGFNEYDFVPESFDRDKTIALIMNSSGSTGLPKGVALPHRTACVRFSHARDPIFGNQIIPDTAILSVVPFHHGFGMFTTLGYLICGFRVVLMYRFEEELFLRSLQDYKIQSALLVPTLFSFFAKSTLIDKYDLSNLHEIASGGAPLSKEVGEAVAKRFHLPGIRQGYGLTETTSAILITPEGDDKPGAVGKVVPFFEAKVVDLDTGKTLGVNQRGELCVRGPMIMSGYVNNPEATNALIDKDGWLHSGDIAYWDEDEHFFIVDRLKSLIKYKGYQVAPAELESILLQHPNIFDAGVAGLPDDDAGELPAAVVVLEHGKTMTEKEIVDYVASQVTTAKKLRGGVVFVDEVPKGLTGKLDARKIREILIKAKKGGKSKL
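Purified 10nM P. pyralis luciferase with 10uM D-luciferin and 10uM ATP in 50mM Tris acetate pH 7.5, 10mM Mg acetate, 0.01% Tween-20, 0.05% BSA. qHTS titration; luminescence read by CCD imager.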
HEK cytotox = Cytotoxic Profiling in HEK 293 Cell Line of Diverse Libraries Using Quantitative High-Throughput Screening; HEK 293 viability, ATP luminescence (CellTiter-Glo), 48-72 h; Potency, µM (highest dose often 115 µM), for the others: top-dose activity change, negative = cytotoxicity, most hits filed as inhibitors; 94,000 compounds, 6.6% hits; AID 1345083, 2018; further: on the % scale 0 is the no-effect control and ±100 the full control effect; nearly all actives have a fitted effect of over 60% in size
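HEK 293 cells at 250 cells/well were exposed to compounds by pintool transfer for 48 or 72 hr at 37 degree Celsius, 5% CO2. Viability was read as ATP-coupled luminescence with CellTiter-Glo after 10 min at room temperature.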
NPR1 antag = Natriuretic polypeptide receptor (hNpr1) antagonism - Primary qHTS; Potency, µM (top dose mostly 46.3 µM), without a hit: at the highest dose activity change, negative = inhibition, hits mostly inhibitors; AID 1347048, 2019; Atrial natriuretic peptide receptor 1 (Homo sapiens), P16066; HEK293 hNpr1 GloSensor cGMP, ANP-stimulated luminescence; 76,000 compounds, 1.6% hits; calls by dose curve; further: on the % scale 0 is the no-effect control and ±100 the full control effect; nearly all actives have a fitted effect of over 60% in size
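HEK293 cells stably expressing human Npr1 and cGMP GloSensor pGS-40F, loaded 2 h with 2% GloSensor reagent, given compound 30 min at room temperature. Luminescence read before and 20 min after 0.1 nM hNppA.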
NIH3T3 tox = Cytotoxic Profiling in NIH 3T3 Cell Line of Diverse Libraries Using Quantitative High-Throughput Screening. 94,000 compounds, 4.3% hits. AID 1345082, 2018. NIH 3T3 viability, CellTiter-Glo ATP luminescence, 48-72 h. Potency, µM (doses to about 96.7 µM), for the others: top-dose activity change, negative = cytotoxicity, hits mostly inhibitors; further: on the % scale 0 is the no-effect control and ±100 the full control effect; nearly all actives have a fitted effect of over 55% in size
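First NIH 3T3 cells are plated at 400 cells/well; next compound is pinned in; then plates incubate 48 or 72 hr at 37 °C; finally CellTiter-Glo is added and luminescence read after 10 min.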
NPR1 antag cnf = Natriuretic polypeptide receptor (hNpr1) antagonism - Confirmation; shares compounds with NPR1 antag; HEK293 hNpr1 cGMP GloSensor luminescence, ANP-stimulated; Potency, µM (top dose mostly 57.6 µM), for inactives: top-dose activity change, negative = inhibition, actives largely listed as inhibitors; 1,400 compounds, 76% hits; calls by dose curve; further: nearly all actives have a fitted effect of over 70% in size
NPR2 antag = Natriuretic polypeptide receptor (hNpr2) antagonism - Subtype selectivity assay; shares compounds with NPR1 antag; HEK293 hNpr2 GloSensor cGMP luminescence, CNP-stimulated; Potency, µM (highest dose often 57.6 µM), for the others: at the top dose activity change, negative = inhibition, hits mostly inhibitors; 1,400 compounds, 67% hits; calls by dose curve; further: nearly all actives have a fitted effect of over 70% in size
FLuc inh counter = Natriuretic polypeptide receptor (hNpr1) antagonism - Confirmation firefly luciferase (FLuc) inhibition counterscreen; shares compounds with NPR1 antag; purified FLuc enzyme, luminescence, Km substrate; Potency, µM (series often up to 57.6 µM), for inactives: at the highest dose activity change, negative = inhibition, actives largely listed as inhibitors; 1,400 compounds, 0.7% hits; AID 1347047, 2019; further: 0% is about no effect
GloSensor ctrl = Natriuretic polypeptide receptor (hNpr1) antagonism - Counterscreen GloSensor control cell line; 1,400 compounds, 69% hits; shares compounds with NPR1 antag; HEK293 GloSensor cGMP, SNP-stimulated, luminescence; Potency, µM (highest dose often 57.6 µM), inactives show at the top dose activity change, negative = inhibition, hits mostly inhibitors; calls by dose curve; further: on the % scale 0 is the no-effect control and ±100 the full control effect; nearly all actives have a fitted effect of over 70% in size
* marks the source's active call; other numbers are inactive results; i = inactive; ? = inconclusive; nt = no result shown; [ ] = another dose, or the depositor's remark. Unless noted, the call rests on the fitted dose curve; in most records, active means well fitted curve in the direction sought with a large enough effect; inconclusive means small, poorly fitted or top-dose-only effect, or another doubt; inactive means no such curve, though single readings can be large; an effect the other way counts as inactive or inconclusive. Potency means the concentration at half of the fitted maximal effect.

SMILES	GPT2 inh	Luciferase inh	HEK cytotox	NPR1 antag	NIH3T3 tox	NPR1 antag cnf	NPR2 antag	FLuc inh counter	GloSensor ctrl
COc1ccc(CC(=O)N2CCC(Cc3nc(-c4ccc(F)cc4)no3)CC2)cc1OC	i	i	?	7.08µM*	?	3.06µM*	9.68µM*	0.6%	6.11µM*
Cn1cnc2cc(-c3ccccc3)cc(C(=O)NCc3cccnc3)c21	?	i	-24.3%[172 µM]	-4.9%[70.6 µM]	?	nt	nt	nt	nt
O=C(NCC(F)(F)F)c1ccc2nc(-c3cccnc3)oc2c1	i	nt	?	nt	-25.6%[138 µM]	nt	nt	nt	nt
FC(F)(F)c1ccc(N2C3CCC2CN(Cc2cccs2)C3)cc1	4.9%	nt	?	nt	?	24.1µM*	21.5µM*	0.8%	17.1µM*
Cc1nn(-c2ccccc2)c2c1C(C)N(CC1CN(C(=O)NC(C)C)C1)C2=O (centres undefined)	nt	nt	-5.9%	nt	-20.3%	nt	nt	nt	nt
O=C(c1cocn1)N1CCNc2cnc(Nc3cccc(C(F)(F)F)c3)nc2C1	i	i	70.8µM*	31.6µM*	?	35.3µM*	35.3µM*	-1.5%[86.2 µM]	31.4µM*
CCNC(=O)N1CC(C(=O)NCc2cccc(F)c2)CC(c2ccc(F)c(C)c2)C1 (centres undefined)	1.9%	i	?	-1.7%	?	nt	nt	nt	nt
OC1CC(c2cc(NCCCn3ccc4ccccc43)ncn2)C1 (centres undefined)	-19.8%[11.5 µM]	i	?	11.2µM*	?	19.3µM*	19.3µM*	0.2%	12.2µM*
CCc1cnc(N2CCC(Oc3cnc4c(ccn4CCN[S+](C)(=O)[O-])c3)CC2)nc1	2.1%	i	?	6.31µM*	?	6.85µM*	9.68µM*	1.6%	6.85µM*
COC(=O)NC1CCN(C(=O)c2ccc(-c3cccs3)cc2)CC1	1.3%[88.5 µM]	nt	?	nt	?	nt	nt	nt	nt
Cc1ccc(-c2ncccn2)c(C(=O)N2C[C@H](COc3ccc(F)cn3)CC[C@H]2C)c1	i	nt	nt	nt	nt	nt	nt	nt	nt
O=C(Nc1ccncc1)C1=NO[C@@H]2CN(CCc3ccccc3)C[C@H]12	i	i	?	?	?	39.6µM*	?	4.9%[86.2 µM]	35.3µM*
O=C(Nc1ccccc1)O[C@@H]1CO[C@H]2[C@@H]1OC[C@@H]2NC(=S)Nc1ccccc1	-5.0%[88.5 µM]	i	-26.4%[172 µM]	-4.6%[70.6 µM]	-18.3%[138 µM]	nt	nt	nt	nt
Cc1nc(-c2ccc(OC3CCN(C(=O)NC(C)C)C3)cc2)no1 (centres undefined)	i	i	?	-25.8%	-28.1%	nt	nt	nt	nt
O=C(CCn1cc(Cl)cn1)N1CCOC(c2ccc(Cl)cc2)C1 (centres undefined)	-26.1%	i	79.4µM*	?	-6.4%	?	?	4.4%	0.4%
Cc1cc(C)cc(NC(=O)Cn2c(-c3cccc(Cl)c3)nc(C)c(CCO)c2=O)c1	i	i	?	4.7%	-11.7%	nt	nt	nt	nt
CCOCCN1C(=O)COC[C@@H]1[C@H](O)c1ccc(NC(=O)COc2ccccc2)cc1	4.0%[88.5 µM]	i	-27.4%[172 µM]	-0.1%[70.6 µM]	-20.3%[138 µM]	nt	nt	nt	nt
CC(C)c1nc2c(c(-c3ccc(O)cc3)n1)CCN(C(=O)c1ccccc1F)CC2	i	nt	-3.7%	nt	-15.7%	nt	nt	nt	nt
Cc1nn2c(c1-c1ccccc1OCc1ccccc1)N(C(=O)Cc1ccccn1)CCC2	-6.8%[88.5 µM]	i	?	?	?	19.8µM*	12.5µM*	1.1%[86.2 µM]	-20.1%[86.2 µM]
Oc1ccc(-c2nc(C3CC3)nc3c2CCN(Cc2cccc4ccccc24)CC3)cc1	-10.4%	i	17.8µM*	-24.3%	?	-27.1%[86.2 µM]	?	2.1%[86.2 µM]	-32.2%[86.2 µM]
COc1ccc(-c2cc(-c3cccc(NC(C)=O)c3)cn3cncc23)cc1	2.4%[88.5 µM]	?	?	-17.6%[70.6 µM]	?	nt	nt	nt	nt
Cc1nn2c(c1-c1ccccc1OCc1ccccc1)N(CC1CC1)CCC2	-11.8%[88.5 µM]	i	?	7.08µM*	?	6.27µM*	31.4µM*	-3.7%[86.2 µM]	5.59µM*
Cn1nc(C2CCN(S(=O)(=O)c3ccc4c(c3)CCCC4)CC2)n(C2CCCC2)c1=O	i	i	?	11.2µM*	?	19.3µM*	19.3µM*	0.5%	13.7µM*
CCC(C)NC(=O)N1CC(Oc2ccc(-c3noc(C4CCOCC4)n3)cc2)C1 (centres undefined)	i	i	?	7.94µM*	?	5.44µM*	6.11µM*	-8.0%	4.85µM*
Cc1nc2cccnc2n1CC1CCCN(S(=O)(=O)c2ccc(CC(C)C)cc2)C1 (centres undefined)	i	i	31.6µM*	12.6µM*	?	21.7µM*	24.3µM*	2.0%	21.7µM*
O=C(Nc1ccc2ncnc(N3CCCCC3)c2c1)c1cc(F)ccc1F	0.3%	i	?	-17.2%	?	nt	nt	nt	nt

Source: PubChem BioAssay (National Center for Advancing Translational Sciences (NCATS))
